c-Myc SMM: binders of human c-Myc, primary screen, biochemical, small molecule microarray, anti-His fluorescence | Myc proto-oncogene protein (Homo sapiens), P01106 | His-c-Myc binding | actives 1.5% (n = 17,000) | calls only | AID 624141, 2012;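 active = spot fluorescence over background with P-value below 7% in all four replicate spots, showing protein binding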;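 also: score is binary with 100 for all four spots passing and 0 otherwise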
Target sequence (P01106 whole entry, looked up): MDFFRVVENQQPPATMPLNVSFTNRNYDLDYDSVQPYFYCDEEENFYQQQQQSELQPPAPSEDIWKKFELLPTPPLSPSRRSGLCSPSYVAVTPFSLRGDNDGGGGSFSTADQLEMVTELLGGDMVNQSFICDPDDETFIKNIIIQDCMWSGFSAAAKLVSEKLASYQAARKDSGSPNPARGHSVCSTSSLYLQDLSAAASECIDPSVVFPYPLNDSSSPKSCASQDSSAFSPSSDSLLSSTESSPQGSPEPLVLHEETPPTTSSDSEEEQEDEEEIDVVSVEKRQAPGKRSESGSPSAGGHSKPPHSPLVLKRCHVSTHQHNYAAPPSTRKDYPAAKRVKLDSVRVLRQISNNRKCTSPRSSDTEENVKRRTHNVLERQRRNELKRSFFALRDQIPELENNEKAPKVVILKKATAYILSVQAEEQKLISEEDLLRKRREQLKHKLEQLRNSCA
mut p53 react: mutant p53 pathway re-activators, primary screen, cell-based, SW480, luciferase, single point, HTS. activation, % at 9.98 µM. AID 624151, 2012. SW480 PUMA-promoter luciferase, p53 mutant reactivation. actives 1.5% (n = 28,000); in the data active = activation above about 52%
STAT3 SMM: STAT3 binders, primary screen, biochemical, small molecule microarray, single point, set 2; calls only; actives 0.2% (n = 17,000); AID 624138, 2012; Signal transducer and activator of transcription 3 (Homo sapiens), P40763; His-STAT3 binding, anti-His fluorescence;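 active = compounds whose four printed spots each show fluorescence over background unusually high for their array block, chance value under 7%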
NFkB binder: binders of NF-kB p50 subunit, primary screen, biochemical, small molecule microarray, anti-His fluorescence; Nuclear factor NF-kappa-B p105 subunit (Homo sapiens), P19838; anti-His fluorescence binding; calls only; actives 1.3% (n = 17,000); AID 624139, 2012;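 active = spot fluorescence over background significantly raised, with a chance value under 7% in all four replicate spots of the compound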;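 also: probe protein is his-tagged human p50 processed subunit at 1 µg/ml; raw spot fluorescence signals with no normalization applied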
mut p53 SMM: binders of human mutant p53, primary screen, biochemical, small molecule microarray, anti-GST fluorescence; small molecule microarray binding; calls only; actives 0.4% (n = 17,000);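 active = compounds whose four printed spots each glow above background more than chance allows, each with a p-value under 7%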
* = called active by the depositor; i = inactive; . = no result shown; + = active, no number. Compounds with a hit are over-represented: about 2.6% of the library has one in this group of screens.

SMILES	c-Myc SMM	mut p53 react	STAT3 SMM	NFkB binder	mut p53 SMM
COC(=O)c1cc2c(cn1)[nH]c1ccccc12	i	12	i	i	i
CCn1cnc2c(Nc3cccc(Cl)c3)nc(N[C@@H]3CCCC[C@@H]3N)nc21	+	-63	i	i	i
CC(=O)c1c(C)n(Cc2ccccc2)c2c(Cl)c(Cl)c(Cl)c(OCC(=O)O)c12	i	-19	i	i	i
COC1CC(OC2CCC3(C)C(CCC4(O)C3CC(OC(=O)c3ccccc3)C3(C)C(O)(C(C)=O)CCC43O)C2)OC(C)C1OC1CC(OC)C(OC2OC(C)C(O)C(OC)C2O)C(C)O1 (stereo unspecified)	+	-13	i	+	i
Cc1ccc2c(c1)Cc1c(C(=O)NC3CCCCC3)nn(-c3ccc(Cl)cc3Cl)c1-2	i	-6	i	+	i
CC(C)C[C@H]1C(=O)N2CCC[C@H]2[C@]2(O)O[C@](NC(=O)[C@@H]3C=C4c5cccc6[nH]cc(c56)C[C@H]4N(C)C3)(C(C)C)C(=O)N12	.	-7	.	.	.
CCC(CO)NC(=O)C1C=C2c3cccc4[nH]cc(c34)CC2N(C)C1 (stereo unspecified)	+	-3	i	+	i
CC[C@@H](CO)NC(=O)[C@@H]1C=C2c3cccc4c3c(cn4C)C[C@H]2N(C)C1	+	-3	i	i	i
CC(C)(O)/C=C/C(=O)[C@](C)(O)C1[C@H](O)C[C@@]2(C)[C@@H]3CC=C4C(CC(=O)C(=O)C4(C)C)[C@]3(C)C(=O)C[C@@]12C (stereo partly specified)	i	-60	i	i	i
CCC(C)[C@H]1C(=O)O[C@H](C(C)C)C(=O)N(C)[C@@H](C(C)C)C(=O)O[C@H](C(C)C)C(=O)N(C)[C@@H](C(C)C)C(=O)O[C@H](C(C)C)C(=O)N1C (stereo partly specified)	i	-77	i	+	i
CO[C@H]1[C@@H](O)[C@@H](C)O[C@@H](OC2CCC3(C)C(CC[C@@H]4[C@@H]3CCC3(C)C(C5=CC(=O)OC5)C(O)CC43O)C2)[C@@H]1O (stereo partly specified)	i	-3	i	i	i
CN1CC(C(=O)N[C@]2(C)O[C@@]3(O)[C@@H]4CCCN4C(=O)[C@H](Cc4ccccc4)N3C2=O)C=C2c3cccc4[nH]cc(c34)C[C@H]21 (stereo partly specified)	+	1	i	+	i
O=C1/C(=C/c2ccccc2)C[C@@]2(O)C3Cc4ccc(O)c5c4[C@@]2(CCN3CC2CC2)[C@H]1O5	i	-79	i	i	i
CCc1ccc(NC2=NCCS2)cc1	.	61*	.	.	.
CNCC(O)c1ccc(O)c(OC)c1 (stereo unspecified)	i	6	i	i	i
CC[C@@H]1/C=C\C=C\C[C@H](C)[C@@H](O)[C@](C)(O)C(=O)[C@H](C)[C@@H](O)[C@H](C)C(=O)[C@H](C)[C@@H](O)[C@H](C)/C=C/C(=O)O[C@H]2[C@@H](C)[C@@H](CC1)O[C@@]1(CC[C@@H](C)[C@@H](C[C@H](C)O)O1)[C@@H]2C	i	-74	i	i	i
